# Laboratory results from PubChem BioAssay (NCI).
# Several values for one entry are separate records, joined by “and”; a condition that tells them apart may be missing. Equal values may be shown once. This is part of a sample that, as a whole, favours compounds with a hit. Of some 83,000 tested, about 20% had one in any assay.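 Single-concentration screen, 48 h exposure, 96-well plates. Endpoint: percent growth. Below 10 = active.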 Values without a mark were called inactive. Activity calls are given as the source filed them.
# Key:
# Experiment in all cases: NCI-60 one-dose screen, 48 h (100 = growth as untreated, 0 = no growth, -100 = all killed)
# Conditions in all cases: 10 µM unless noted
# [1] = system: SK-MEL-2 melanoma
# [2] = system: EKVX NSCLC
# [3] = system: SN12C renal
# [4] = system: UO-31 renal
# [5] = system: TK-10 renal
# [6] = system: ACHN renal
# [7] = system: CAKI-1 renal
# [8] = system: A498 renal
# [9] = system: HL-60(TB) leukemia
# [10] = system: CCRF-CEM leukemia
# [11] = system: MOLT-4 leukemia
# [12] = system: SR leukemia
# [13] = system: RPMI-8226 leukemia
# [14] = system: OVCAR-5 ovarian
# [15] = system: OVCAR-4 ovarian
# [16] = system: SK-OV-3 ovarian
# [17] = system: IGROV1 ovarian
# [18] = system: OVCAR-3 ovarian
# [19] = system: HS 578T breast
# [20] = system: OVCAR-8 ovarian
Structure (SMILES),growth [1],growth [2],growth [3],growth [4],growth [5],growth [6],growth [7],growth [8],growth [9],growth [10],growth [11],growth [12],growth [13],growth [14],growth [15],growth [16],growth [17],growth [18],growth [19],growth [20]
Cc1c(C)c(N)c(C)c(C)c1N,15%,108%,72.6%,60.6%,90.8%,-8.61% (active),46.6%,102%,103%,91.8%,84.1%,69.5%,98.7%,85.1%,75.6%,91.3%,80.7%,115%,114%,
C/C=C(/C)C(=O)O[C@H]1CC[C@@]2(C)[C@@H]3CC[C@H]4[C@]5(O)C[C@H](O)[C@@]6(O)[C@@H](CN7C[C@@H](C)CC[C@H]7[C@@]6(C)O)[C@]5(O)C[C@@]42O[C@@]13O,0.648% (active),107%,115%,81%,125%,113%,103%,127%,128%,106%,112%,97.4%,113%,103%,102%,118%,49.3%,120%,116%,
Cc1cc(C(C)(C)C)ccc1O,110%,112%,114%,86.9%,108%,112%,101%,96%,96.9%,106%,99.5%,93.8%,105%,120%,109%,100%,107%,105%,99.8%,
CCCCS(=O)(=O)Cl,106%,94.8%,104%,100%,103%,110%,100%,97.9%,105%,103%,116%,104%,109%,104%,97.8%,,116%,120%,102%,105%
N#CCN(CC#N)[N+](=O)[O-],105%,104%,94%,101%,100%,110%,95.2%,95%,115%,85.2%,114%,100%,97.2%,,111%,104%,121%,108%,89.5%,109%
C[Se]/C=C1/C(=O)N(c2c(Cl)cccc2Cl)c2ccccc21,51.1%,24%,-35.7% (active),-96.5% (active),11.6%,30.1%,2.44% (active),11.5%,-39.7% (active),10.2%,10.2%,2.07% (active),2.93% (active),,34.3%,61.5%,44.7%,20.3%,13%,-15.2% (active)
O=C(Cc1ccccc1)NC(O)C(Cl)(Cl)Cl (stereo not given),105%,124%,99.3%,93.8%,99.8%,120%,108%,104%,101%,106%,96.1%,101%,104%,,105%,106%,,124%,124%,96.1%
CCOP(=O)(NC)OCC,124%,146%,106%,92.2%,129%,108%,111%,74.3%,73.9%,93.4%,127%,71.3%,92.8%,91.5%,105%,104%,105%,99.5%,98.4%,
O=C(NC1=NCC[Se]1)c1ccccc1O,83%,73%,68.4%,17.8%,56.7%,79.8%,50.8%,88.5%,58.8%,21.8%,30.3%,19%,64.8%,53.3%,71.1%,135%,-8.34% (active),69.8%,35.5%,
COc1ccc(N(CC(=O)NCCC[Te]c2ccccc2)C(=O)c2ccccc2)cc1,101%,2.14% (active),19.9%,12.9%,97.7%,87.7%,84.9%,16.1%,36.9%,15.1%,17.9%,10.3%,22.5%,33.4%,99%,,15.4%,95.9%,32.4%,14.2%
OCCN=Cc1c[nH]c2ccccc12,109%,93.8%,93.3%,75.7%,122%,94.3%,80.4%,107%,101%,114%,101%,95.4%,120%,,94%,98.6%,,97.7%,97.5%,100%
Oc1ccc(O)c(Cl)c1,102%,112%,89.7% and 99.6%,56.6% and 75.2%,124% and 110%,95.9% and 101%,93.4% and 101%,109% and 98.6%,12.3% and 94.8%,15.5% and 64.5%,65.6% and 105%,70.4% and 94.5%,28.5% and 91.1%,112% and 113%,107% and 104%,108% and 105%,107% and 108%,79.6% and 97.8%,93.5% and 97.7%,
C#COc1cccc(Nc2ncnc3cc(NC(=O)CF)ccc23)c1,21.6% [6.25 µM],67.8% [6.25 µM],54.7% [6.25 µM],60.9% [6.25 µM],60.7% [6.25 µM],48.3% [6.25 µM],45.5% [6.25 µM],75.3% [6.25 µM],54.5% [6.25 µM],-7.49% [6.25 µM] (active),5.47% [6.25 µM] (active),20.9% [6.25 µM],62.4% [6.25 µM],,75% [6.25 µM],34.8% [6.25 µM],52.4% [6.25 µM],12% [6.25 µM],,
CC(=O)c1cccc(S(=O)(=O)F)c1,91.9%,98.8%,104%,83%,115%,99%,95.9%,95.8%,103%,97.9%,112%,76.1%,101%,90.5%,114%,,,117%,96.4%,106%
Oc1cc(Cl)ccc1Oc1ccc(Cl)cc1Cl,16.6%,42.7%,10.9%,-0.646% (active),102%,7.4% (active),90.5%,103%,-24.9% (active),24.8%,5.71% (active),3.21% (active),9.47% (active),,29.9%,89.2%,52.4%,6.75% (active),-18.1% (active),10.7%
